Results on 5 compounds are retold here after PubChem BioAssay AID504809 (National Center for Advancing Translational Sciences (NCATS), 2011).

Results filed as inconclusive are left out. Values without a mark were called inactive. The source made the active and inactive calls. Calls come from the whole dose curve; as a rule, active = well fitted curve in the direction sought with a large enough effect; inconclusive = small, poorly fitted or top-dose-only effect, or another doubt; inactive = no such curve, though single readings can be large or run the other way.

The nature of the assay: Followup screen for small molecules that induce DNA re-replication in MCF 10A normal breast cells. Conditions: MCF 10A DNA re-replication, Hoechst nuclear intensity, 48 h; series mostly up to 46.1 µM; re-replication activation: at the top concentration. From the text:
NIH Molecular Libraries Probe Production Network [MLPCN] NIH Chemical Genomics Center [NCGC] MLPCN Grant: Fast Track K99 CA136555 Assay Provider: Melvin DePamphilis, NICHD, NIH Assay Overview Eukaryotic cells normally restrict genome duplication to once per cell division. When this process is aberrant, DNA re-replication occurs when cells reinitiate DNA replication before the first round of replication is complete. DNA re-replication induces the DNA damage response, arrests cell proliferation, and triggers apoptosis. The cell cycle components cyclin A, Cdt-1, Cdc6 and geminin are critical regulators of this process and their misregulation results in DNA re-replication in normal and cancer cells. To identify compounds that induce re-replication in normal cells, an image-based assay was used to measure DNA content of nuclei, as detected by the fluorescent DNA binding dye, Hoechst. Cell nuclei were imaged by a fluorescence scanning plate imager and compounds that induce DNA re-replication were identified by the increase of nuclei with elevated fluorescence intensity.
Assay Protocol Summary For screening, 250 cells in 5 uL/well were dispensed into black clear 1536-well plates (Aurora) using a solenoid-based dispenser. Following transfer of 23 nL compound or DMSO vehicle by a pin tool, the plates were incubated 48 hr at 37 C and 5% CO2. After addition of 1 uL/well Hoescht stain, the plates were incubated 40 min at 37 C, 5% CO2 and total intensity of fluorescent objects (nuclei) were enumerated by an Acumen Explorer Ex3 (TTP LabTech) fluorescence scanning plate imager (405 nm excitation, 500-530 nm emission). Keywords: NIH Roadmap, MLPCN, MLI, MLSMR, qHTS, NCGC, DNA replication, cancer
Consider `CS(C)=O.[Cl-].[Cl-].[Cu+2]`, for which the “re-replication activation” value is -11.4%.

Turning to `CC(=O)[O-].CCN(CC)C(=S)SSC(=S)N(CC)CC.[Cu+]`, the Potency was 190 nM (active).

For `CC(=O)[O-].CS(C)=O.[Cu+]`, the “re-replication activation” value was -7.36%.

With `CCN(CC)C(=S)SSC(=S)N(CC)CC.[Cl-].[Cl-].[Cu+2]`, the Potency is 95 nM (active).

In the case of `CCN(CC)C(=S)SSC(=S)N(CC)CC`, the Potency was 21300 nM (active).
